Results taken from PubChem BioAssay AID2685 (National Center for Advancing Translational Sciences (NCATS), 2010).
The whole screen tested about 320,000 compounds, of which about 2,100 (0.66%) were called active. Roughly 53% stayed inconclusive and do not appear here. This is one part of a sample in which actives are shown more often than they occur. The call rests on the fitted dose curve; in most records, active means well fitted inhibition curve with a large enough effect in the signal ratio, with a control signal flat (not every such curve was filed as active); inconclusive means small, poorly fitted or top-dose-only effect, or effect the other way, or a change in a side signal; inactive means flat fitted curve, though single readings scatter; the % refers to the signal ratio.
Potency means the concentration at half of the fitted maximal effect.

Test: qHTS Assay for Lipid Storage Modulators in Drosophila S3 Cells;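 on cell number change: cells counted by Cell Tracker Red CMTPX staining in the red channel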; on lipid storage change, negative = inhibition: on the % scale 0 is the no-effect control and ±100 the full control effect
Settings: BODIPY lipid droplet fluorescence, 18-24 h, cells fed with added oleic acid; cell number change: measured here: cell count max response; series mostly up to 46.1 µM; lipid storage change, negative = inhibition: at the top concentration
Procedure, shortened: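 Drosophila S3 cells got compounds at several concentrations plus oleic acid (400 uM solution). Laser-scanning cytometry with 488 nm excitation read lipid droplets at 500-530 nm and cells at 575-640 nm. Percent activity was relative to 20 uM Triacsin C.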
With `O=S(=O)(c1ccccc1)c1nc(-c2ccccc2)oc1N1CCCC1` the “lipid storage change, negative = inhibition” value was 1.16% (inactive). In the case of `COc1ccc2c(c1)CCc1c(C(=O)NCc3ccc(Cl)cc3)noc1-2`, the “lipid storage change, negative = inhibition” value is reported as -2.21% (inactive) and the cell number change is reported as 3.58%. With `CCCNC(=O)c1ccccc1NC(=O)CN(c1ccccc1)S(=O)(=O)N(C)C` the “lipid storage change, negative = inhibition” value was -15.5% (inactive) and the cell number change was -16.1%. In the case of `COc1cc(OC)cc(C(=O)Nc2ccc(C(=O)c3ccncc3)cc2)c1`, the “lipid storage change, negative = inhibition” value is reported as -7.33% (inactive) and the cell number change is reported as 2.59%. With `CNc1cc(C)c(C#N)c2nc3ccccc3n12` the “outcome” value was “inactive” and the cell number change was -18.9%. In the case of `Cc1cccc(NC(=O)CC2C(=O)NC3CCCCC3N2C(=O)c2ccccc2Cl)c1` (centres undefined), the “lipid storage change, negative = inhibition” value is reported as -5.97% (inactive) and the cell number change is reported as 7.35%. In the case of `Cc1ccccc1C(=O)NC1CCN(CC(=O)NCc2ccc(F)cc2)CC1`, the “lipid storage change, negative = inhibition” value is reported as 0.998% (inactive) and the cell number change is reported as 9.44%. With `CCOC(=O)Cc1csc(SCC(=O)NC(C)C23CC4CC(CC(C4)C2)C3)n1` (centres undefined) the Potency was 1.64 µM (active) and the cell number change was 5.41%. For `Cc1ccccc1NC(=O)c1ccccn1`, the “lipid storage change, negative = inhibition” value was 2.23% (inactive). For `Cc1cccc(NC(=O)c2cccc(N3C(=O)C4C5C=CC(C6CC56)C4C3=O)c2)c1` (centres undefined), the Potency was 1.3 µM (active) and the cell number change was -23.8%. For `O=C(Nc1cccc(-n2cnnn2)c1)c1ccco1`, the “lipid storage change, negative = inhibition” value was 9.61% (inactive) and the cell number change was -16.6%. For `COc1ccc(CC(=O)NCC2COc3ccccc3O2)cc1` (centres undefined), the “lipid storage change, negative = inhibition” value was -7.76% (inactive) and the cell number change was 0.718%. For `CS(=O)(=O)c1ccccc1C(=O)N(CCc1ccccc1)Cc1ccccc1`, the “lipid storage change, negative = inhibition” value was -1.63% (inactive) and the cell number change was -4.69%. With `C=CCNC(=S)N1CCN(CCN=CC2=C(O)CC(c3cccs3)CC2=O)CC1` (centres undefined) the “lipid storage change, negative = inhibition” value was 3.99% (inactive) and the cell number change was 17.2%. With `Cc1ccc(N2CCN(S(=O)(=O)N3CCCCCC3)CC2)cc1Cl` the “outcome” value was “inactive” and the cell number change was 8.56%. With `Cc1c(NC(=O)C(C)N2CC(C)OC(C)C2)c(=O)n(-c2ccccc2)n1C` (centres undefined) the Potency was 7.31 µM (active) and the cell number change was 11.9%. For `COc1ccc(S(=O)(=O)N2CCC(C(=O)NCCc3ccccc3)CC2)cc1`, the “lipid storage change, negative = inhibition” value was 4.73% (inactive) and the cell number change was 20.5%. In the case of `Cc1ncoc1C(=O)Nc1ncc([N+](=O)[O-])s1`, the “lipid storage change, negative = inhibition” value is reported as -4.91% (inactive) and the cell number change is reported as -6.04%. In the case of `C#CCNC(=O)C1=C[C@@H](c2coc3ccccc3c2=O)C[C@@H](OCCCCO)O1`, the “outcome” value is reported as “inactive” and the cell number change is reported as 6.85%. With `CC(C)(C)Nc1c(-c2ccc(O)cc2)nc2ccc(Cl)cn12` the “outcome” value was “inactive” and the cell number change was 20.8%. In the case of `O=C(Nc1ccc(NC(=O)c2cccs2)cn1)c1ccccc1`, the “lipid storage change, negative = inhibition” value is reported as -16.2% (inactive) and the cell number change is reported as 8.82%. In the case of `CN(Cc1ccccc1)c1nc2c(c(=O)[nH]c(=O)n2C)n1C`, the “outcome” value is reported as “inactive” and the cell number change is reported as -14.1%. In the case of `CC(=Nc1ccccc1O)c1sc2ccccc2c1O`, the Potency is reported as 25.9 µM (active) and the cell number change is reported as -13.3%. In the case of `CCn1c2ccc(C)cc2c2nc3cc(C(=O)O)ccc3nc21`, the “lipid storage change, negative = inhibition” value is reported as -18% (inactive) and the cell number change is reported as -5.53%. In the case of `C/C(=N\NC(=O)c1c(C)nc2ccccn12)c1ccc(O)cc1O`, the Potency is reported as 5.8 µM (active) and the cell number change is reported as 6.25%. With `COCC1CCN(Cc2nc(-c3ccc(OC)cc3)no2)CC1` the “lipid storage change, negative = inhibition” value was 8.81% (inactive) and the cell number change was 9.88%. With `CCc1ccc(C(=O)C(C)OC(=O)Cc2n[nH]c(=O)c3ccccc23)cc1` (centres undefined) the Potency was 13 µM (active) and the cell number change was -26.4%. For `O=C(O)c1cnn(-c2ccccc2)c1-c1ccncc1`, the “outcome” value was “inactive”. For `Cc1ccc(C(=O)OCC(=O)Nc2ccc3c(c2)OCO3)cc1S(=O)(=O)N1CCOCC1`, the “lipid storage change, negative = inhibition” value was 12.5% (inactive) and the cell number change was -2.32%. In the case of `CN(C)S(=O)(=O)c1cc(NC(=O)COC(=O)CCc2ccccc2)ccc1Cl`, the “outcome” value is reported as “inactive” and the cell number change is reported as 11.3%. With `Cn1c(=O)[nH]c(=O)c2c1nc(SCCN1CCCCC1)n2Cc1ccccc1` the “lipid storage change, negative = inhibition” value was 18.7% (inactive). For `COc1ccccc1NC(=S)NCc1ccc(S(N)(=O)=O)cc1`, the “lipid storage change, negative = inhibition” value was 4.94% (inactive) and the cell number change was 6.14%. With `OCC(O)C(O)C(O)C(O)C1NCCS1` (centres undefined) the “lipid storage change, negative = inhibition” value was 0.23% (inactive) and the cell number change was 16.2%. With `COc1cc(NC(=S)NCc2cccnc2)cc(OC)c1OC` the “outcome” value was “inactive” and the cell number change was 5.48%. With `CCc1[nH]nc(C(=O)N2CCCC(Nc3cccc(F)c3)C2)c1C` (centres undefined) the “lipid storage change, negative = inhibition” value was 22.4% (inactive) and the cell number change was 0.697%. In the case of `Cc1cc(=O)n2nc(N3CCCC(C(=O)N4CCN(C)CC4)C3)sc2n1` (centres undefined), the “lipid storage change, negative = inhibition” value is reported as 2.59% (inactive) and the cell number change is reported as -3.39%. For `O=C(N/N=C1\CCCCc2ccccc21)c1ccccn1`, the “outcome” value was “inactive” and the cell number change was 8.38%. With `CSc1ccccc1NC(=O)C1=CC(c2cccs2)=NS(=O)(=O)N1C` the Potency was 4.11 µM (active) and the cell number change was -26.8%. In the case of `COCc1ccc(C(=O)Nc2ccccc2C(=O)NCc2cccnc2)cc1`, the “outcome” value is reported as “inactive” and the cell number change is reported as 10.3%. In the case of `CCOc1cc(CNCC2CCCN2CC)cc(Cl)c1OC` (centres undefined), the “lipid storage change, negative = inhibition” value is reported as 0.755% (inactive) and the cell number change is reported as 12.4%. With `O=C(NCc1nc2ccccc2[nH]1)c1c(F)c(F)c(F)c(F)c1F` the “lipid storage change, negative = inhibition” value was -16.5% (inactive) and the cell number change was -0.311%. With `O=c1cc2c(n[nH]1)-c1ccccc1CC2` the “lipid storage change, negative = inhibition” value was -0.241% (inactive) and the cell number change was 1.15%. For `CCOC(=O)C1CCCN(C(=O)c2ccc3nc(-c4ccc(OC)c(OC)c4)c(-c4ccc(OC)c(OC)c4)nc3c2)C1` (centres undefined), the Potency was 4.11 µM (active) and the cell number change was -26.9%. With `O=C(O)CCCN=C1NC2(CCCC2)Cc2ccccc21` the “lipid storage change, negative = inhibition” value was 6.16% (inactive) and the cell number change was 11.6%.
